Data reported in PubChem BioAssay AID1159580 (chemical genetic matrix, 2015).
Values joined by “and” are separate entries in the source; they are usually repeats but may differ in a detail not shown here. Equal values may be shown once. In all, about 5,500 compounds went through this assay and about 2,000 (36%) were called active. Roughly 18% stayed inconclusive and do not appear here. No stated cut-off is given here; in the data, active means normalized growth mostly below about 0.91 (no sharp cut-off); inconclusive means no clear call, values can overlap the other calls; inactive means mostly above about 0.92. Some of the results follow.

Assay: chemical genetic growth profiling, strain panel (AID 1159580);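 further: tested at 20 µM; growth read once vehicle control cultures reached saturation at 30 °C; 1 = growth at the plate median or of vehicle wells; lower values mean less growth of the strain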
Settings: S. cerevisiae deletion strains, growth OD

Measured: normalized growth

CCCCCC(=O)O[C@]1(C(C)=O)CCC2C3CCC4=CC(=O)CC[C@]4(C)C3CC[C@@]21C (some centres undefined)
inactive: locus YAL013W, strain DEP1, active compounds read low 1.02 | locus YAL021C, strain ccr4, active compounds read low 1 | locus YAL026C, strain drs2, active compounds read low 1.03 | locus YAL030W, strain snc1, active compounds read low 1 | locus YBL061C, strain skt5, active compounds read low 1 | locus YBR009C, strain hhf1, active compounds read low 1.01 | locus YBR021W, strain FUR4, active compounds read low 0.948 | locus YBR023C, strain chs3, active compounds read low 0.985 | locus YBR171W, strain sec66, active compounds read low 0.993 | locus YBR229C, strain ROT2, active compounds read low 1.01 | locus YBR231C, strain swc5, active compounds read low 0.991 | locus YBR279W, strain paf1, active compounds read low 1 | locus YCL011C, strain gbp2, active compounds read low 1.01 | locus YCL016C, strain dcc1, active compounds read low 1 | locus YCL029C, strain bik1, active compounds read low 1.01 | locus YCL061C, strain MRC1, active compounds read low 0.971 | locus YCL069W, strain vba3, active compounds read low 1.01 | locus YCR088W, strain abp1, active compounds read low 0.995 | locus YDL005C, strain med2, active compounds read low 0.996 | locus YDL035C, strain GPR1, active compounds read low 1.02 | locus YDL040C, strain nat1, active compounds read low 1.01 | locus YDL074C, strain BRE1, active compounds read low 1.01 | locus YDL101C, strain DUN1, active compounds read low 1.01 | locus YDL134C, strain PPH21, active compounds read low 1.01 | locus YDL185W, strain tfp1, active compounds read low 1.02 | locus YDL192W, strain arf1, active compounds read low 1.01 | locus YDR001C, strain nth1, active compounds read low 1.01 | locus YDR069C, strain doa4, active compounds read low 0.995 | locus YDR101C, strain arx1, active compounds read low 1.01 | locus YDR137W, strain rgp1, active compounds read low 1.01 | locus YDR150W, strain NUM1, active compounds read low 1.02 | locus YDR159W, strain sac3, active compounds read low 0.976 | locus YDR162C, strain NBP2, active compounds read low 0.996 | locus YDR195W, strain ref2 1.02 | locus YDR297W, strain sur2, active compounds read low 1 | locus YDR318W, strain mcm21, active compounds read low 1 | locus YDR334W, strain swr1, active compounds read low 0.999 | locus YDR335W, strain msn5, active compounds read low 1.01 | locus YDR388W, active compounds read low 1.01 | locus YDR392W, strain spt3, active compounds read low 0.91 | locus YDR502C, strain sam2, active compounds read low 1.01 | locus YEL003W, strain gim4, active compounds read low 1.02 | locus YEL037C, strain rad23, active compounds read low 1 | locus YEL061C, strain CIN8 (second series), active compounds read low 1 | locus YEL061C, strain CIN8, active compounds read low 1 | locus YER015W, strain faa2, active compounds read low 0.997 | locus YER016W, strain bim1, active compounds read low 0.988 | locus YER110C, active compounds read low 1.02 | locus YER111C, strain swi4, active compounds read low 0.991 | locus YER155C, strain BEM2 (second series), active compounds read low 1.01 | locus YER155C, strain BEM2, active compounds read low 1.01 | locus YER167W, strain BCK2, active compounds read low 1.01 | locus YFR010W, strain ubp6, active compounds read low 1.02 | locus YGL078C, strain dbp3, active compounds read low 1.01 | locus YGL086W, strain mad1, active compounds read low 1.01 | locus YGL167C, strain pmr1, active compounds read low 0.989 | locus YGL173C, strain kem1, active compounds read low 1.01 | locus YGL227W, strain vid30, active compounds read low 1 | locus YGL240W, strain doc1, active compounds read low 0.976 | locus YGL248W, strain PDE1, active compounds read low 1.01 | locus YGL253W, strain hxk2, active compounds read low 1.01 | locus YGR135W, strain pre9, active compounds read low 1.01 | locus YGR252W, strain gcn5, active compounds read low 0.974 | locus YHR013C, strain ard1, active compounds read low 1.01 | locus YHR027C, strain rpn1, active compounds read low 0.999 | locus YHR030C, strain SLT2, active compounds read low 1.03 and 0.978 | locus YHR079C, strain IRE1 (second series), active compounds read low 1.01 | locus YHR079C, strain IRE1, active compounds read low 0.976 | locus YHR094C, strain hxt1, active compounds read low 1 | locus YHR129C, strain ARP1, active compounds read low 1.01 | locus YHR142W, strain chs7, active compounds read low 1.02 | locus YHR200W, strain rpn10, active compounds read low 1.01 | locus YIL066C, strain RNR3, active compounds read low 1.02 | locus YIL073C, strain SPO22, active compounds read low 1.04 | locus YIL125W, strain kgd1, active compounds read low 1.01 | locus YIR030C, strain dcg1, active compounds read low 1.01 | locus YJL092W, strain hpr5, active compounds read low 1.01 | locus YJL095W, strain BCK1 (second series), active compounds read low 1 | locus YJL095W, strain BCK1, active compounds read low 1.02 and 0.987 | locus YJL115W, strain asf1, active compounds read low 1 | locus YJL129C, strain trk1, active compounds read low 0.946 | locus YJL134W, strain LCB3, active compounds read low 0.98 | locus YJL154C, strain vps35, active compounds read low 1.02 | locus YJL164C, strain tpk1, active compounds read low 1.01 | locus YJL166W, strain qcr8, active compounds read low 1 | locus YJL168C, strain set2, active compounds read low 1.01 | locus YJL187C, strain SWE1 (second series), active compounds read low 1.01 | locus YJL187C, strain SWE1, active compounds read low 0.997 | locus YJR043C, strain POL32, active compounds read low 1.01
